CHO-K1 Ca antag = nonselective inhibitor or artifact in parental CHO-K1 cells | AID 602250 | inhibition, % at 3 µM | ATP-induced calcium, Fluo-8 fluorescence | 360,000 compounds, 0.6% hits;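 active means inhibition above a per-plate cutoff, the plate's mean sample inhibition plus 3 SD, cut at about 24% in these data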;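 further: 0% = DMSO plus EC80 ATP and 100% = DMSO alone without ATP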
CHO-K1 Ca ag = counter-screen for M1 agonists: effect in parental CHO-K1 cells; 360,000 compounds, 0.48% hits; AID 602248; activation, % at 3 µM; Fluo-8 calcium fluorescence; scaled to maximal ATP response, vehicle zero; in the data active means activation above about 15%;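 further: untransfected CHO-K1 host cells lacking M1 receptor as counterscreen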
CHRM1 PAM = potentiates human M1 receptor response to acetylcholine | P11229 | activation, % at 3 µM | AID 588819 | 360,000 compounds, 0.088% hits | CHO-K1 hM1, Fluo-8 calcium fluorescence, ACh EC20; 0% = ACh EC20, 100% = maximal ACh; in the data active means activation above about 19%, passing the limit was not always enough
Target sequence (P11229 whole entry, looked up): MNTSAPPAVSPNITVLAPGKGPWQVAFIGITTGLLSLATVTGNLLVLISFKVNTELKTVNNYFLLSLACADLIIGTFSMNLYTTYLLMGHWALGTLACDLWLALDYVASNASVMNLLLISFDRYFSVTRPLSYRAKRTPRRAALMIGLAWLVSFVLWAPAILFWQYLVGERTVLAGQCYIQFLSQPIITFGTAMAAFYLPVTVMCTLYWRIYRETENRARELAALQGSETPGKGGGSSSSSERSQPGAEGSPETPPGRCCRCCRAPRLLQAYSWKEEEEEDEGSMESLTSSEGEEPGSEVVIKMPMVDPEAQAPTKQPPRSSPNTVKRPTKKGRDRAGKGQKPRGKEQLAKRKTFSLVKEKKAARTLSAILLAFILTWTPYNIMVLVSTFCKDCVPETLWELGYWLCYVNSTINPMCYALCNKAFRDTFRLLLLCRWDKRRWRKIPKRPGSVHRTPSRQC
CHRM1 agonist = activates human CHRM1 receptor; CHO-K1 hM1, Fluo-8 calcium fluorescence, agonist mode; 0% DMSO, 100% acetylcholine EC100; 360,000 compounds, 0.33% hits; P11229; activation, % at 3 µM;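 active means activation above the run's mean compound activation plus 3 SD, cut at about 16% in these data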;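 further: peak over basal fluorescence ratio within a 140 s kinetic read after compound addition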
M1 antag = human CHRM1 antagonism | CHO-K1 hM1, Fluo-8 calcium fluorescence, ACh EC80 antagonist | inhibition, % at 3 µM | 360,000 compounds, 1.3% hits;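 active means percent inhibition above its own plate's cutoff, namely the mean of that plate's compound wells plus 3 SD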;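 further: peak over basal fluorescence ratio during 140 s after agonist addition; 0% = ACh EC80 plus DMSO and 100% = DMSO alone without agonist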
CHO-K1 Ca PAM = counter-screen for M1 PAMs: effect in parental CHO-K1 cells. ATP EC20, Fluo-8 calcium fluorescence; 0% at ATP EC20, 100% at ATP max. activation, % at 3 µM. 360,000 compounds, 0.02% hits;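 active means activation above the run cutoff, the mean activation of all test compounds plus 3 SD, cut at about 40% in these data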;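 further: peak over basal fluorescence ratio in a 140 s read after ATP addition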
Numbers without * were called inactive; nt = no result given. The list is not random: actives were taken first. Their share in the collection is about 2.3%.

SMILES	CHO-K1 Ca antag	CHO-K1 Ca ag	CHRM1 PAM	CHRM1 agonist	M1 antag	CHO-K1 Ca PAM
Cc1noc(C)c1NC(=O)N(C)C[C@H]1OCc2cnnn2CCCC(=O)N([C@H](C)CO)C[C@H]1C	-5	0	27*	5	-21	13
CC(=O)c1cn(CC(=O)Nc2ccccc2C(F)(F)F)c2ccccc12	27*	1	3	3	-5	-23
O=S1(=O)CC(N2CCN(CCO)CC2)CN1Cc1ccccc1 (stereo not drawn)	5	1	6	-6	-10	19
CN1CCN(C(=O)CSc2nc(-c3ccncc3)ccc2C#N)CC1	19	1	-10	-4	26*	-1
Oc1ccccc1-c1nnc(COc2ccc(Cl)cc2Cl)o1	44*	-1	3	0	-7	-14
Fc1ccc(-c2nc3ccc(Cl)cn3c2Cc2cccc(F)c2)cc1	-24	1	-4	-4	-17	9
O=C(c1cc(-c2ccncc2)nc2ccc(Br)cc12)N1CCN(Cc2ccc3c(c2)OCO3)CC1	21	6	-15	-4	43*	-5
CC1OC(CCc2cccc(Cl)c2)Cc2[nH][nH]c(=O)c21 (stereo not drawn)	-15	2	nt	nt	nt	7
COc1ccc(Cc2nnc(NC(=O)c3ccccc3F)s2)cc1OC	-2	1	13	1	-16	10
O=C(CCNC(=O)c1ccco1)NCCN1C(=O)S/C(=C\c2ccc(F)cc2)C1=O	5	12	3	-1	-4	2
CCOC(=O)C1=C(SCC)c2cc3c(n2C1=O)CCCC3	-4	-1	-1	-6	2	4
Cc1ccc(S(=O)(=O)N(C)C[C@H]2Oc3ncc(Br)cc3C(=O)N([C@H](C)CO)C[C@@H]2C)cc1	3	0	-9	-11	8	-8
CC(C)(O)c1ccc2c(c1)CCC1C(C)(C(=O)O)CCCC21C (stereo not drawn)	19	0	2	-2	-1	-4
CCOC(=O)c1sc(NC(=O)CSc2ccccn2)c(C#N)c1C	-12	0	2	-4	3	-6
CC1=Nc2ccccc2/C1=C/c1nc(-c2ccc(C)s2)oc1O	-2	5	-4	8	29	11
CCN1CCN(c2ccc(S(=O)(=O)N3CCCC3)cn2)CC1	-7	1	-18	-6	36*	11
CCOC(=O)c1nn(-c2ccc(C)cc2)c(=O)c2c(N)scc12	33*	-1	-7	0	22	-9
CCCCN(C=O)c1c(CC)nc2c(OCCOc3ccccc3)cccn12	-9	4	-6	-5	-5	5
Cc1ccc(N2CC(C(=O)OCC(=O)Nc3cccc(Cl)c3C)CC2=O)cc1 (stereo not drawn)	-4	0	6	-5	-14	6
Cc1ccc(NC(=O)CSc2ncnc3ccccc23)cc1S(=O)(=O)N1CCCCCC1	27*	12	-13	-3	34	-4
CCNC(=O)C1(C)CCN(C(=O)c2ccccc2C(F)(F)F)C1 (stereo not drawn)	2	0	-5	0	7	7
COc1ccc(C(=O)CSc2nnc(-c3cccs3)n2-c2ccccc2)cc1	-18	1	4	-3	-3	15
Cc1ccc(Cl)c(OCCCCN(C)Cc2ccccc2)c1	5	1	-26	-6	37*	6
Cc1cc(C)cc(NCc2cc3c(cc2[N+](=O)[O-])OCO3)c1	-2	0	1	-8	-9	-8
O=C(NCc1ccc(F)cc1)c1cccc2c1C(=O)c1ccc(N3CCC(N4CCCCC4)CC3)cc1S2(=O)=O	10	3	-25	-8	40*	-3
SMILES	CHO-K1 Ca antag	CHO-K1 Ca ag	CHRM1 PAM	CHRM1 agonist	M1 antag	CHO-K1 Ca PAM
COC(=O)[C@]1(CC(C)C)N[C@H](c2ccc(-c3ccc(C(C)=O)cc3)cc2)[C@@H]2C(=O)N(C)C(=O)[C@@H]21	-10	0	30*	-2	-5	14
c1ccc(COc2ccc(CN3CCN(c4ccccn4)CC3)cc2)cc1	17	0	-22	-6	32*	-5
COc1ccc(CN2CCC(Oc3ccc(C(=O)N4CCCC4)cc3)CC2)c(F)c1	-8	1	-23	-6	61*	3
Clc1cccc(Cl)c1C[n+]1ccc2ccccc2c1	2	1	-17	-12	31*	-9
CC(=O)/C(C(=N)N1CCN(C(c2ccccc2)c2ccccc2)CC1)=C(\C)O	-17	1	-23	-5	99*	28
Cc1ccc2cccc(NC(=S)NC(=O)c3ccn(C)n3)c2n1	-13	1	-3	-8	-18	-4
COc1cccc(CC2(CO)CCCN(C/C=C/c3ccccc3OC)C2)c1 (stereo not drawn)	0	5	-20	-12	3	3
CC(=O)c1ccc(NC(=O)Nc2ccc(Cl)cc2)cc1	19	17*	-18	1	29	0
O=C(c1ccc2c3c(cccc13)CC2)C1CCCN(Cc2cccnc2)C1 (stereo not drawn)	-15	2	-4	-6	-7	14
Cc1ccc(Cl)cc1N1CCN(C(=O)CCS(=O)(=O)c2ccc3c(c2)NC(=O)CO3)CC1	5	15*	-19	5	37*	-17
Cc1n[nH]c(C)c1N1C(=O)c2cccc3c(N4CCCCCC4)ccc(c23)C1=O	55*	83*	-20	93*	63*	-3
COc1ccc(CN2CCN(C(=O)CCC(=O)Nc3nnc(CC(C)C)s3)CC2)cc1F	3	7	-17	-2	25	-16
Cn1cc(Cc2ccc(C(=O)NC34CC5CC(CC(C5)C3)C4)cn2)c2ccccc21	0	0	2	-8	-15	-6
COCc1c(C(=O)OCC(=O)N2c3ccccc3NC(=O)C2(C)C)oc2ccccc12	30*	4	-9	0	16	-4
Cn1c(-c2ccc3c(c2)OCO3)cnc1NCc1ccccc1Cl	-8	3	-23	-5	94*	8
COc1ccc(-n2nc(C(=O)NCC(=O)N3CCN(c4ccccn4)CC3)c3ccccc3c2=O)cc1	9	2	-7	-2	9	10
CCOCCCn1c(=S)[nH]c2cc(C(=O)N3CCC(C(N)=O)CC3)ccc2c1=O	25*	0	-5	-2	19	-7
Cc1ccccc1Cn1c(C)c(C(=O)NCCC#N)sc1=O	1	0	5	-3	-9	16
CC(CC(=O)Nc1ccc2c(c1)c(=O)n(C)n2-c1cccs1)c1ccccc1 (stereo not drawn)	-2	4	-5	-4	-4	16

High-throughput results: PubChem, The Scripps Research Institute Molecular Screening Center
